# Compounds with a hit are over-represented: about 3.6% of the library has one in this group of screens.
# NFkB transloc pot: enhances IL-1B driven NFkB nuclear translocation | HUVEC IL-1B NFkB p65 nuclear translocation imaging | activation, % at 2 µM | hit rate 0.3% among 94,000 | AID 819;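 active = activation above 40%, about the mean plus 3 SD, also judged a hit on visual image review; inconclusive = activation above 40% but not a hit on visual review; inactive = activation not above 40% and no visual hit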;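 also: percent activation is computed from the nuclear over cytoplasmic p65 intensity ratio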
# ERa SRC1 pot: enhances coactivator binding to human estrogen receptor alpha. hit rate 1.3% among 86,000. TR-FRET ERalpha-LBD/SRC-Cy5 coactivator binding, 2 h; 100 = basal binding, no effect. P03372. coactivator binding (% of control), % at 25.6 µM; in the data active = activity above about 200%;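 also: binding measured in presence of low estradiol as agonist stimulus; 0% = peptide alone without receptor and 100% = receptor with peptide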
# Target sequence (P03372 whole entry, looked up, the tested form may be a part): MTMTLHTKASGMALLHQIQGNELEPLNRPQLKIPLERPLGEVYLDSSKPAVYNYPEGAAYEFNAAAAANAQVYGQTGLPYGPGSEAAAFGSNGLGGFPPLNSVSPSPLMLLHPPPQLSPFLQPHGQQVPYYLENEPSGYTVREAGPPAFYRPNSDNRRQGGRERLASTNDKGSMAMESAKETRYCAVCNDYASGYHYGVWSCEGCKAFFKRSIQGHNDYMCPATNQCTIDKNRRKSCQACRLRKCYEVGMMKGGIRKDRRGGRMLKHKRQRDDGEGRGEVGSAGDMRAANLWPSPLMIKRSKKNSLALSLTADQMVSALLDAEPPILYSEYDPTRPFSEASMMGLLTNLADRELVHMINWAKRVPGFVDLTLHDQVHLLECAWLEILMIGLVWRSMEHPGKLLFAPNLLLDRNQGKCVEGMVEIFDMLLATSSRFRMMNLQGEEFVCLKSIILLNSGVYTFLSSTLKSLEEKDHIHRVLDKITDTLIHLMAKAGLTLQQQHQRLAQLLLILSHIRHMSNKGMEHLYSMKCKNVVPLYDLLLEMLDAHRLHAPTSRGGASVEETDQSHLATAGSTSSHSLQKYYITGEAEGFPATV
# IL1B cytotox: toxic to HUVEC cells under IL-1B stimulation | cell count reduction, % at 2 µM | HUVEC cell count loss, Hoechst imaging, IL-1B stimulated | hit rate 0.41% among 94,000;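 active = cell count reduction more than 3 SD above the screen-wide mean, cut at about 70% in these data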;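 also: normalized per plate to untreated control cells as the no-loss baseline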
# ERb SRC1 inh: blocks coactivator binding to human estrogen receptor beta; TR-FRET ER-beta LBD / SRC1-Cy5 peptide binding; receptor agonist-loaded with 1 µM estradiol; inhibition, % at 25.6 µM; hit rate 1.3% among 86,000; AID 633;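 active = compounds whose percent inhibition of the receptor-coactivator binding signal exceeds about 50% in the single-dose screen, limit read from the data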;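 also: 0% = receptor plus peptide wells without compound and 100% = peptide-only wells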
# ERa coact inh: blocks coactivator binding to human estrogen receptor alpha; TR-FRET ER-alpha LBD / SRC-1 peptide, estradiol-bound; hit rate 1.7% among 86,000; P03372; inhibition, % at 25.6 µM; AID 629; in the data active = inhibition above about 50%;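 also: 0% = receptor plus peptide control and 100% = peptide only without receptor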
# NFkB transloc inh: blocks IL-1B driven NFkB nuclear translocation in HUVEC cells | inhibition, % at 2 µM | HUVEC IL-1B NFkB p65 nuclear translocation imaging | hit rate 0.43% among 94,000 | AID 796;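 active = inhibition above about 30% together with a positive call from visual inspection of the well image, limit read from the data; inconclusive = inhibition above a set limit but visual check negative; inactive = inhibition not above a set limit, visual check negative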;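 also: nuclear over cytoplasmic p65 intensity ratio measured by imaging; 0% = IL-1B stimulated DMSO wells and 100% = unstimulated DMSO wells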
# * = called active by the depositor; ? = inconclusive; . = no result shown; [ ] = dose if it differs, or a comment.
SMILES,NFkB transloc pot,ERa SRC1 pot,IL1B cytotox,ERb SRC1 inh,ERa coact inh,NFkB transloc inh
CC1=NNC(=O)/C1=C\c1cn(-c2ccccc2)nc1-c1ccc(Cl)cc1,-71,.,25,.,.,71*
Fc1ccc(CSc2nnc(Cc3sc(-c4ccccc4)nc3-c3ccccc3)o2)cc1,.,274*[fluorescence artefact?],.,-9,-20,.
c1ccc(CNc2nc3ccccc3n3cnnc23)cc1,3,238*[fluorescence artefact?],2,7,4,-3
c1ccc(-c2csc3nnc(SCc4ccc5c(c4)OCCO5)n23)cc1,-6,.,-33,.,.,6
O=C(Nc1cnc2ccccn2c1=O)c1ccc(F)cc1,0,122,-37,65*,6,0
Cc1cc(N2CCN(C(=O)c3ccco3)CC2)n2nc(-c3cccc(Cl)c3)cc2n1,.,107,.,57*[fluorescence artefact?],29,.
CCc1ccc(OCC(=O)Nc2ccc(-c3nc4ccccc4o3)c(O)c2)cc1,22,161,-18,70*[fluorescence artefact?],80*[fluorescence artefact?],-22
COc1ccc(CN2C(=O)c3cccnc3C2Nc2ccc(OC)c(Cl)c2)cc1 (stereo unspecified),.,101,.,1,-16,.
O=C(c1cc2c(s1)CCCCC2)N1CCN(c2ncccn2)CC1,25,112,-9,11,11,-25
N#Cc1c(N)oc(-c2ccco2)c1-c1ccco1,-9,25,-15,55*[fluorescence artefact?],37,9
Cc1cc(Cl)c(OCCCNCc2ccccc2)c(Br)c1,8,.,-20,.,.,-8
OCCSc1ncnc2c1oc1ccccc12,-32,120,-10,-6,16,32*
Cc1cc(NC(=O)c2ccccc2Cl)no1,-2,102,-7,-5,-1,2
Cc1ccc(S(=O)(=O)N=S(CC2CC2(Cl)Cl)CC2CC2(Cl)Cl)cc1 (stereo unspecified),10,101,4,-2,-4,-10
CCOC(=O)c1ccc(CSc2nnc(-c3ccncc3)n2N)cc1,28,116,-95,0,5,-28
CCOC(=O)N1CCC(NC(=O)c2cc(C(=O)Nc3ccc(OCC)cc3)ccc2CO)CC1,8,122,-6,1,5,-8
CN(N)c1nc(-c2ccccc2)nnc1C(F)(F)F,-1,.,86*,.,.,1
CCNc1ccc(Br)cc(C(=O)/C=C/c2ccc3c(c2)OCO3)c1=O,8,.,-37,.,.,-8
Cc1ccc(C)n1-c1ccc(-c2nnc3n2CCCCC3)s1,19,91,-74,8,5,-19
O=C(OCC(=O)N1CCN(C(=O)c2ccco2)CC1)c1ccccc1OCc1ccc(Cl)cc1,.,91,.,6,21,.
Cc1nc2cc(-c3cccc(Cl)c3)nn2c(N2CCN(C(=O)c3ccco3)CC2)c1C,.,107,.,6,12,.
O=C(Nc1ccc2nc(-c3ccco3)c(-c3ccco3)nc2c1)NC1CC1,10,7,-16,109*[fluorescence artefact?],100*[fluorescence artefact?],-10
CN(C1CCCCC1)S(=O)(=O)c1ccc(-n2cnnn2)cc1,50*,115,-21,1,5,-50
O=C(CCCOc1ccccc1)N1CCCc2ccccc21,-55,79,5,24,22,55*
COCCN(Cc1ccccc1)P(=O)(O)c1ccccc1OCC(=O)O,8,262*[fluorescence artefact?],-36,-1,1,-8
SMILES,NFkB transloc pot,ERa SRC1 pot,IL1B cytotox,ERb SRC1 inh,ERa coact inh,NFkB transloc inh
CN1CCN(CCN2CCn3c2nc2ccccc23)CC1,-5,93,-82,6,-3,6
COC(=O)C1=C(CSc2nncn2C)NC(=O)NC1c1ccc(F)cc1 (stereo unspecified),-13,97,0,-2,11,13
COC(=O)CSc1nnc(CNC(=O)c2cc(OC)c(OC)c(OC)c2)n1C,-12,111,78*,4,5,12
CCOC(=O)c1c(C)c(-c2ccccc2)n(CC(=O)NCCC(C)C)c1C,12,175,-44,-1,-1,-12
Cc1ccc(C)c(/C(O)=C2/C(=O)C(=O)N(CCN3CCOCC3)C2c2ccco2)c1 (stereo unspecified),12,81,2,51*,46,-12
Cc1ccc2nc(-c3ccccc3Cl)cc(C(=O)Nc3cc(C)on3)c2c1,.,217*[fluorescence artefact?],.,1,-2,.
CC(=O)C1=C(C)NC(SCC(=O)c2ccc(-c3ccccc3)cc2)=C(C#N)C1c1cccnc1 (stereo unspecified),18,355*[fluorescence artefact?],-1,29,38,-18
CCC(CC)C(=O)NCc1ccc2c(c1)cc(C)n2C,2,.,-18,.,.,-2
Cc1nc2ccc3nc(NC(=O)c4ccco4)sc3c2s1,7,183,0,50*[fluorescence artefact?],44,-7
CC(C)CC(=O)Nc1ccc(OCC(=O)O)cc1,.,123,.,6,1,.
COc1cccc(-c2nc(N3CCC(C)CC3)c3ccccc3n2)c1O,16,.,7,.,.,-16
Cc1nc(SCC(=O)N2CCc3ccccc32)n[nH]1,19,94,-25,-7,7,-19
CC(NC(=O)c1ccc2c(c1)OCO2)C1CCCO1 (stereo unspecified),.,122,.,0,-3,.
COc1ccc(NC(=O)c2cc(-c3cccnc3)nc3ccc(C)cc23)cc1OC,13,.,-9,.,.,-13
COCC(=O)Nc1nnc(Cc2ccc(OC)cc2)s1,-7,108,4,55*,27,7
Brc1cccc(-c2nc(-c3ccncc3)no2)c1,.,84,.,6,2,.
CCc1nnc(NC(=O)c2ccc(-c3ccc(Cl)cc3)o2)s1,-7,274*[fluorescence artefact?],2,42,54*[fluorescence artefact?],7
CCOc1ccc(OCC)c(NC(=O)CSc2nc3ccccc3c(=O)n2C)c1,-5,144,-15,31,50*[fluorescence artefact?],5
COC(=O)c1oc2ccc(Br)cc2c1NC(=O)CCCN1C(=O)c2ccccc2C1=O,.,131,.,26,52*,.
Cc1cc(C)c2cc(C#N)c(N3CCCN(S(=O)(=O)c4ccccc4)CC3)nc2c1,0,262*[fluorescence artefact?],-7,27,24,0
CCC(C)(C)NC(=O)C(c1cccn1C)N(Cc1ccc(OC)cc1)C(=O)Cn1nnc2ccccc21 (stereo unspecified),29,110,-31,9,6,-29
O=C(NO)c1ccc(C(=O)N(C2CCCCC2)C2CCCCC2)cc1,44*,104,1,-4,3,-44
CCOC(=O)c1cc(C#N)c(Oc2ccccc2OC)nc1-c1ccccc1,0,.,24,.,.,0
C=CCN1C(=O)C(CC(=O)Nc2ccccc2)SC1=Nc1ccc(S(N)(=O)=O)cc1 (stereo unspecified),4,.,1,.,.,-4
Cn1c(SCc2cc(=O)n3cc(Br)ccc3n2)nnc1C1COc2ccccc2O1 (stereo unspecified),6,65,-10,49,68*,-6
